Test results published in the supplement of paper PMC6089552.
The campaign covered roughly 3,200 compounds. About 300 (9.4%) showed activity. Many of the other results were omitted from the sample, so actives are more common in it than they were.

Tested on: A673/TR/shEF
Experiment: cell viability (LOESS-normalised, relative to median of negative controls) (log2 ratio); higher = more viable cells (less compound effect), active = hit call of the paper (over 3 MAD below the median)
Conditions: treatment time: 72 h
Method in brief: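 Viability of A673/TR/shEF Ewing sarcoma cells was determined by CellTiter-Glo luminescence. The cells, at 1,500 per well in 384-well plates, were grown with or without doxycycline from 24 h before compound addition to switch on EWS-FLI1 shRNA knockdown, then exposed for three days to library compounds at two or more concentrations or to DMSO controls. Signals were LOESS-corrected plate by plate, normalised to the negative-control median and log2-transformed.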

[1] = 0.25 µM, library screen: screen1, EWS-FLI1 expression: high (no doxycycline)
[2] = 0.25 µM, library screen: screen1, EWS-FLI1 expression: low (doxycycline-induced shRNA knockdown)
[3] = 2.5 µM, library screen: screen1, EWS-FLI1 expression: high (no doxycycline)
[4] = 2.5 µM, library screen: screen1, EWS-FLI1 expression: low (doxycycline-induced shRNA knockdown)
[5] = 0.025 µM, library screen: screen2, EWS-FLI1 expression: high (no doxycycline)
[6] = 0.025 µM, library screen: screen2, EWS-FLI1 expression: low (doxycycline-induced shRNA knockdown)
[7] = 0.25 µM, library screen: screen2, EWS-FLI1 expression: high (no doxycycline)
[8] = 0.25 µM, library screen: screen2, EWS-FLI1 expression: low (doxycycline-induced shRNA knockdown)
[9] = 2.5 µM, library screen: screen2, EWS-FLI1 expression: high (no doxycycline)
[10] = 2.5 µM, library screen: screen2, EWS-FLI1 expression: low (doxycycline-induced shRNA knockdown)
[11] = 25 µM, library screen: screen2, EWS-FLI1 expression: high (no doxycycline)
[12] = 25 µM, library screen: screen2, EWS-FLI1 expression: low (doxycycline-induced shRNA knockdown)
[13] = 0.103 µM, library screen: screen3, EWS-FLI1 expression: high (no doxycycline)
[14] = 0.103 µM, library screen: screen3, EWS-FLI1 expression: low (doxycycline-induced shRNA knockdown)
[15] = 0.308 µM, library screen: screen3, EWS-FLI1 expression: high (no doxycycline)
[16] = 0.308 µM, library screen: screen3, EWS-FLI1 expression: low (doxycycline-induced shRNA knockdown)
[17] = 0.926 µM, library screen: screen3, EWS-FLI1 expression: high (no doxycycline)
[18] = 0.926 µM, library screen: screen3, EWS-FLI1 expression: low (doxycycline-induced shRNA knockdown)
[19] = 2.8 µM, library screen: screen3, EWS-FLI1 expression: high (no doxycycline)
[20] = 2.8 µM, library screen: screen3, EWS-FLI1 expression: low (doxycycline-induced shRNA knockdown)
[21] = 8.3 µM, library screen: screen3, EWS-FLI1 expression: high (no doxycycline)
[22] = 8.3 µM, library screen: screen3, EWS-FLI1 expression: low (doxycycline-induced shRNA knockdown)
[23] = 25 µM, library screen: screen3, EWS-FLI1 expression: high (no doxycycline)
[24] = 25 µM, library screen: screen3, EWS-FLI1 expression: low (doxycycline-induced shRNA knockdown)

Measured: cell viability (log2)

CCCN(CCC)c1c([N+](=O)[O-])cc(C(F)(F)F)cc1[N+](=O)[O-]
inactive: [1] -0.0384 | [2] 0.0507 | [3] 0.104 | [4] 0.107

CCOC(=O)NC1=C(N2CC2)C(=O)C(NC(=O)OCC)=C(N2CC2)C1=O
active: [11] -3.5 | [12] -0.288
inactive: [5] -0.0137 | [6] -0.0126 | [1] 0.102 | [2] 0.0213 | [7] 0.153 | [8] -0.00616 | [3] 0.0672 | [4] 0.107 | [9] -0.0475 | [10] 0.0995

CCC(C)[C@H]1O[C@]2(C=C[C@@H]1C)C[C@@H]1C[C@@H](C/C=C(\C)[C@@H](O[C@H]3C[C@H](OC)[C@@H](O[C@H]4C[C@H](OC)[C@@H](O)[C@H](C)O4)[C@H](C)O3)[C@@H](C)/C=C/C=C3\CO[C@@H]4[C@H](O)C(C)=C[C@@H](C(=O)O1)[C@]34O)O2.CO[C@H]1C[C@H](O[C@H]2[C@H](C)O[C@@H](O[C@@H]3/C(C)=C/C[C@@H]4C[C@@H](C[C@]5(C=C[C@H](C)[C@@H](C(C)C)O5)O4)OC(=O)[C@@H]4C=C(C)[C@@H](O)[C@H]5OC/C(=C\C=C\[C@@H]3C)[C@]54O)C[C@@H]2OC)O[C@@H](C)[C@@H]1O (some centres undefined)
inactive: [1] 0.0422 | [2] 0.0818 | [3] 0.0639 | [4] 0.0892

Cn1cc(C2=C(c3cn(C4CCN(Cc5ccccn5)CC4)c4ccccc34)C(=O)NC2=O)c2ccccc21
inactive: [13] -0.105 | [14] -0.0101 | [15] -0.0168 | [16] 0.054 | [17] -0.0718 | [18] 0.0485 | [19] -0.024 | [20] -0.0681 | [21] 0.0419 | [22] 0.0589 | [23] -0.03 | [24] 0.0493

C=CCN1CCC23c4c5ccc(O)c4O[C@@H]2/C(=N/NC(=O)c2ccccc2)CCC3(O)[C@H]1C5 (some centres undefined)
inactive: [7] 0.0804 | [8] 0.0684 | [9] 0.0878 | [10] 0.0887

C[C@H]1CCC/C=C/[C@@H]2C[C@H](O)C[C@H]2[C@H](O)/C=C/C(=O)O1
active: [7] -0.127 | [8] -0.561 | [9] -3.76 | [10] -3.56

CN1[C@@H]2CC[C@H]1CC(OC(=O)C(CO)c1ccccc1)C2 (some centres undefined)
inactive: [13] -0.0138 | [14] 0.0399 | [1] 0.0603 | [2] 0.0968 | [15] -0.021 | [16] -0.00749 | [17] -0.0329 | [18] 0.092 | [3] 0.15 | [4] 0.157 | [19] -0.023 | [20] -0.00135 | [21] -0.0414 | [22] -0.0331 | [23] -0.025 | [24] 0.0734

NCCc1ccc(O)cc1
inactive: [1] 0.0239 | [2] 0.0662 | [7] 0.157 | [8] 0.123 | [3] 0.134 | [4] 0.0729 | [9] 0.116 | [10] 0.0531

COc1cc(CCN)ccc1O
inactive: [7] 0.212 | [8] 0.0815 | [9] 0.12 | [10] 0.0385

NCCc1ccc(S(=O)(=O)F)cc1
inactive: [8] 0.067 | [9] -0.0377 | [10] 0.0161
active: [7] -0.0889

COc1cc([C@@H]2c3cc4c(c(O)c3C[C@H]3COC(=O)[C@@H]32)OCO4)cc(OC)c1OC
active: [3] -3 | [4] -0.852
inactive: [1] 0.0843 | [2] 0.0231

COc1cc([C@@H]2c3cc4c(cc3[C@H](O)[C@H]3COC(=O)[C@H]23)OCO4)cc(OC)c1OC
active: [1] -3.56 | [2] -1.09 | [3] -4.23 | [4] -0.986 | [9] -1.33 | [10] -0.175 | [11] -2.9 | [12] -0.496
inactive: [5] 0.106 | [6] 0.109 | [7] 0.0134 | [8] 0.0379

COc1ccc2c(c1OC)C(=O)O[C@H]2[C@H]1c2cc3c(cc2CCN1C)OCO3
inactive: [1] 0.11 | [2] 0.0969 | [3] -0.0012 | [4] 0.0503

COc1ccc2c(c1OC)C(=O)O[C@H]2[C@@H]1c2cc3c(cc2CCN1C)OCO3
inactive: [7] 0.0965 | [8] 0.0835 | [9] 0.18 | [10] 0.113

COc1ccc2c(c1O)-c1c3c(cc4c1[C@H](C2)N(C)CC4)OCO3
inactive: [7] 0.104 | [8] 0.0658 | [9] 0.0733 | [10] 0.132

COc1cc([C@@H]2c3cc4c(cc3[C@H](O)[C@H]3COC(=O)[C@@H]23)OCO4)cc(OC)c1OC
inactive: [1] 0.0302 | [2] 0.00961
active: [3] -2.1 | [4] -0.572
